Measured values reported in PubChem BioAssay AID1159580 (chemical genetic matrix, 2015).
About 2,000 (36%) of roughly 5,500 compounds were called active. Inconclusive results (about 18%) are left out. No stated cut-off is given here; in the data, active means normalized growth mostly below about 0.91 (no sharp cut-off); inconclusive means no clear call, values can overlap the other calls; inactive means mostly above about 0.92. The list shows a part of the results.

Test: chemical genetic growth profiling, strain panel (AID 1159580);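 further: tested at 20 µM; growth read once vehicle control cultures reached saturation at 30 °C; 1 = growth at the plate median or of vehicle wells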
Conditions: S. cerevisiae deletion strains, growth OD

Measured: normalized growth

O=C(O)c1c2ccccc2cc2ccccc12
inactive: locus YAL013W, strain DEP1, stronger effect = lower value 1.02 | locus YAL021C, strain ccr4, stronger effect = lower value 0.973 | locus YAL026C, strain drs2, stronger effect = lower value 1.02 | locus YAL030W, strain snc1, stronger effect = lower value 0.99 | locus YBL061C, strain skt5, stronger effect = lower value 1 | locus YBR009C, strain hhf1, stronger effect = lower value 0.989 | locus YBR021W, strain FUR4, stronger effect = lower value 0.967 | locus YBR023C, strain chs3, stronger effect = lower value 1.01 | locus YBR171W, strain sec66, stronger effect = lower value 0.994 | locus YBR229C, strain ROT2, stronger effect = lower value 1.02 | locus YBR231C, strain swc5, stronger effect = lower value 1.01 | locus YBR279W, strain paf1, stronger effect = lower value 0.959 | locus YCL011C, strain gbp2, stronger effect = lower value 0.998 | locus YCL016C, strain dcc1, stronger effect = lower value 1.01 | locus YCL029C, strain bik1, stronger effect = lower value 0.992 | locus YCL061C, strain MRC1, stronger effect = lower value 1 | locus YCL069W, strain vba3, stronger effect = lower value 1.01 | locus YCR088W, strain abp1, stronger effect = lower value 0.996 | locus YDL005C, strain med2, stronger effect = lower value 0.99 | locus YDL035C, strain GPR1, stronger effect = lower value 1 | locus YDL040C, strain nat1, stronger effect = lower value 0.991 | locus YDL074C, strain BRE1, stronger effect = lower value 1.03 | locus YDL101C, strain DUN1, stronger effect = lower value 1.02 | locus YDL134C, strain PPH21, stronger effect = lower value 1.01 | locus YDL185W, strain tfp1, stronger effect = lower value 0.953 | locus YDL192W, strain arf1, stronger effect = lower value 0.98 | locus YDR001C, strain nth1, stronger effect = lower value 0.991 | locus YDR069C, strain doa4, stronger effect = lower value 0.991 | locus YDR101C, strain arx1, stronger effect = lower value 0.983 | locus YDR137W, strain rgp1, stronger effect = lower value 0.965 | locus YDR150W, strain NUM1, stronger effect = lower value 1.02 | locus YDR159W, strain sac3, stronger effect = lower value 1.03 | locus YDR162C, strain NBP2, stronger effect = lower value 1.03 | locus YDR297W, strain sur2, stronger effect = lower value 0.99 | locus YDR318W, strain mcm21, stronger effect = lower value 0.976 | locus YDR334W, strain swr1, stronger effect = lower value 1 | locus YDR335W, strain msn5, stronger effect = lower value 1 | locus YDR388W, stronger effect = lower value 0.98 | locus YDR392W, strain spt3, stronger effect = lower value 0.906 | locus YDR502C, strain sam2, stronger effect = lower value 0.986 | locus YEL003W, strain gim4, stronger effect = lower value 0.994 | locus YEL037C, strain rad23, stronger effect = lower value 1.01 | locus YEL061C, strain CIN8 (second series), stronger effect = lower value 0.993 | locus YEL061C, strain CIN8, stronger effect = lower value 1.01 | locus YER015W, strain faa2, stronger effect = lower value 1.01 | locus YER016W, strain bim1, stronger effect = lower value 1.01 | locus YER110C, stronger effect = lower value 0.964 | locus YER111C, strain swi4, stronger effect = lower value 0.997 | locus YER155C, strain BEM2 (second series), stronger effect = lower value 1.01 | locus YER155C, strain BEM2, stronger effect = lower value 1.01 | locus YER167W, strain BCK2, stronger effect = lower value 1.02 | locus YFR010W, strain ubp6, stronger effect = lower value 1.01 | locus YGL078C, strain dbp3, stronger effect = lower value 0.969 | locus YGL086W, strain mad1, stronger effect = lower value 0.984 | locus YGL167C, strain pmr1, stronger effect = lower value 1 | locus YGL173C, strain kem1, stronger effect = lower value 0.996 | locus YGL227W, strain vid30, stronger effect = lower value 1 | locus YGL240W, strain doc1, stronger effect = lower value 0.964 | locus YGL248W, strain PDE1, stronger effect = lower value 1.02 | locus YGL253W, strain hxk2, stronger effect = lower value 1.01 | locus YGR078C, strain PAC10, stronger effect = lower value 1.01 | locus YGR135W, strain pre9, stronger effect = lower value 0.971 | locus YGR229C, strain SMI1, stronger effect = lower value 1.02 | locus YGR252W, strain gcn5, stronger effect = lower value 0.955 | locus YHR013C, strain ard1, stronger effect = lower value 0.926 | locus YHR027C, strain rpn1, stronger effect = lower value 1.01 | locus YHR030C, strain SLT2, stronger effect = lower value 1.01 | locus YHR079C, strain IRE1 (second series), stronger effect = lower value 0.989 | locus YHR094C, strain hxt1, stronger effect = lower value 0.987 | locus YHR129C, strain ARP1, stronger effect = lower value 1.02 | locus YHR142W, strain chs7, stronger effect = lower value 0.987 | locus YHR200W, strain rpn10, stronger effect = lower value 0.977 | locus YIL066C, strain RNR3, stronger effect = lower value 0.981 | locus YIL073C, strain SPO22, stronger effect = lower value 0.924 | locus YIL125W, strain kgd1, stronger effect = lower value 0.959 | locus YIR030C, strain dcg1, stronger effect = lower value 0.987 | locus YJL092W, strain hpr5, stronger effect = lower value 1.01 | locus YJL095W, strain BCK1 (second series), stronger effect = lower value 0.988 | locus YJL095W, strain BCK1, stronger effect = lower value 1 | locus YJL115W, strain asf1, stronger effect = lower value 0.997 | locus YJL129C, strain trk1, stronger effect = lower value 1 | locus YJL134W, strain LCB3, stronger effect = lower value 1.01 | locus YJL154C, strain vps35, stronger effect = lower value 0.988 | locus YJL164C, strain tpk1, stronger effect = lower value 0.969 | locus YJL166W, strain qcr8, stronger effect = lower value 0.973 | locus YJL168C, strain set2, stronger effect = lower value 0.971 | locus YJL187C, strain SWE1 (second series), stronger effect = lower value 1.01 | locus YJL187C, strain SWE1, stronger effect = lower value 0.985
active: locus YDR195W, strain ref2 1.26 [resistant]
